Experimental data from ChEMBL document CHEMBL2218924, “A broad activity screen in support of a chemogenomic map for kinase signalling research and drug discovery” (Biochem J, 2013).

What was measured:
[1] = target: T1, Mitogen-activated protein kinase 12 (Homo sapiens) (UniProt P53778); conditions: at 1 µM
T1 sequence (whole entry): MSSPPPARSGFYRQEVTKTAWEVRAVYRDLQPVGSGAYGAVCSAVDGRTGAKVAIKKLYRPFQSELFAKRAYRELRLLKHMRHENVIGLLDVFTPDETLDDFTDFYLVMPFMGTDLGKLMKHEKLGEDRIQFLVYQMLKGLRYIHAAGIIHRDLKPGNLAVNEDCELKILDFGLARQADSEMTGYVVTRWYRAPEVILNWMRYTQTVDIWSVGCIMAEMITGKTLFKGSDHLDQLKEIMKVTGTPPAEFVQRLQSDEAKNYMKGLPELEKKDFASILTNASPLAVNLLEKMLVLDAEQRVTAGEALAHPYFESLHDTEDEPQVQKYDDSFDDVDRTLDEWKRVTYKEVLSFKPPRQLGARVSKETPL

[2] = target: T1, Mitogen-activated protein kinase 12 (Homo sapiens); conditions: at 10 µM

Compound	residual activity [1]	residual activity [2]
Ic1cccc(CSc2nnc(-c3ccncc3)o2)c1	88%	93%
Nc1nc(Nc2ccc(S(N)(=O)=O)cc2)nn1C(=S)Nc1c(F)cccc1F	56%	69%
Cc1cc2ncc(-c3ccccc3)nc2cc1C	100%	100%
NCCNc1ncc(C(N)=O)c(Nc2cccc(C(F)(F)F)c2)n1	103%	106%
O=C(O)/C=C/c1cc(Br)c(Br)c(Br)c1Br	110%	90%
O=C1Nc2ccc(Br)cc2/C1=C\c1cc2c([nH]1)CCCC2	115%	102%
